Data reported in ChEMBL document CHEMBL3433997, “St. Jude Leishmania screening dataset” (2016).

Experiments:
Type in all cases: functional
[1] = target: Solute carrier family 2, facilitated glucose transporter member 1 (Homo sapiens) (UniProt P11166); test: ST_JUDE_LEISH: Cytotoxicity at 2uM final concentration against transgenic Leishmania Mexicana promastigotes LmGLUT1 that are glucose transport deficient and complemented with the human glucose transporter GLUT1. Activity is measured by DNA content using SYBR green in vitro
[2] = target: Hexose transporter 1 (Plasmodium falciparum) (UniProt O97467); test: ST_JUDE_LEISH: Cytotoxicity at 2uM final concentration against transgenic Leishmania Mexicana promastigotes LmPfHT that are glucose transport deficient and complemented with the Plasmodium falciparum hexose transporter. Activity is measured by DNA content using SYBR green in vitro
[3] = target: Glucose transporter (Leishmania mexicana) (UniProt O61059); test: ST_JUDE_LEISH: Cytotoxicity at 2uM final concentration against transgenic Leishmania Mexicana promastigotes LmGT2 that are glucose transport deficient and complemented with the L. Mexicana glucose transporter 2. Activity is measured by DNA content using SYBR green in vitro

Chain of Solute carrier family 2, facilitated glucose transporter member 1 (Homo sapiens) (P11166 whole entry): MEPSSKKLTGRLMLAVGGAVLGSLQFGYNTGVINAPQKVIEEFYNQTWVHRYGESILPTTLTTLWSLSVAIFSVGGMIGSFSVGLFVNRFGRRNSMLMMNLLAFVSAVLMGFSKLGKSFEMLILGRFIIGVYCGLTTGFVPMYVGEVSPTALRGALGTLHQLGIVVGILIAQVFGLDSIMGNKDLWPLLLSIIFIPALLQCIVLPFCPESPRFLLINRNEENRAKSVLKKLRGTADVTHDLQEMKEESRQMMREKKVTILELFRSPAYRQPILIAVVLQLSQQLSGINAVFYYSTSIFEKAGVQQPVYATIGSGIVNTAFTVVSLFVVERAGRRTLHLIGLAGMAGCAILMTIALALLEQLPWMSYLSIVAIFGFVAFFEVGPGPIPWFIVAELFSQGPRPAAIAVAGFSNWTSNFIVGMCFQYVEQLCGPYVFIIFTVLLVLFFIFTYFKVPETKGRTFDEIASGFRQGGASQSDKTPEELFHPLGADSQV

Row | Compound | inhibition [1] [%] | inhibition [2] [%] | inhibition [3] [%]
1 | Clc1ccc(C2CCN(CCCOc3ccc4c(c3)CCNCC4)CC2)cc1 | 56.8 | 40.9 | 75.7
2 | CCC(C)CN1CCN(c2ccc(NC(=O)c3cccs3)cc2)C(C)C1 (stereo unspecified) | 8.34 | 9.28 | 5.37
3 | CS(=O)(=O)c1ccc2[nH]c(-c3cc(-c4cccc(F)c4)cnc3N)nc2c1 | 5.71 | 3.53 | 3.04
4 | c1ccc(-c2nc3ccccc3[nH]2)c(Nc2ccnc3cc(-c4nccs4)ccc23)c1 | 4.76 | 0.91 | 0.58
5 | C=CCc1cc(SC)ccc1Oc1ccc(N)cc1 | 1.84 | 2.06 | 1.08
6 | O=C(O[C@@H]1CN[C@H](C#Cc2cc3c(Nc4ccc5c(cnn5Cc5ccccc5)c4)ncnc3s2)C1)N1CCCC1 | -0.49 | 0.25 | -0.78
7 | O=C(NCCCCCN1CCCN(C(=O)Nc2ccc(F)c(C(F)(F)F)c2)CC1)C1CC1c1ccc(Cl)c(Cl)c1 (stereo unspecified) | 2.53 | 2.1 | 0.2
8 | Cc1ccc(/C=C/C(=O)NC2CCC(N3CCC(c4ccccc4C)CC3)CC2)cc1F (stereo unspecified) | 15.1 | 17.5 | 13.7
9 | Cc1ccc(NS(=O)(=O)c2ccc(-c3ccccc3)cc2)c(Cn2cnc(N3CCCNCC3)cc2=O)c1 | 4.14 | 3.45 | -3.65
10 | O=c1cc(NCCC(CNCc2cc3ccccc3o2)NCc2cc(Br)cc(Br)c2)[nH]c2ccccc12 (stereo unspecified) | 0.2 | 0.33 | 2.33
11 | CC1(C)NC(N)=NC(=N)N1OCCCOc1cccc(Cl)c1 | 3.04 | 5.38 | 2.82
12 | O=C(Nc1cccc(-c2ccc(-c3nc4ccccc4[nH]3)cc2)c1)c1csnn1 | 1.19 | 1.58 | 0.69
